Consider 31 compounds from PubChem BioAssay (EPA / NIEHS).

Where “and” joins values, the source holds several entries; their conditions need not be identical. Identical values can stand only once. Calls of active or inactive are those of the source. The calls were made as follows: active = hit-call score of the fitted dose curve at least 0.9, where 1 is the maximum; inactive = score below 0.9.

Holding throughout (settings): primary human HUVEC with PBMC; actives raise or lower the signal
Read-out in test [1]: Interleukin-1 alpha (IL1a), IL1A (gene 3552)
The experiment in a line: BSK_LPS_IL1a: BioMAP Diversity Plus: LPS Assay for Interleukin-1 alpha (IL1a) Biomarker Activity (AID 2283080). The method, boiled down:
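Human umbilical vein endothelial cells co-cultured with PBMC and stimulated with LPS; IL-1a measured by ELISA 24 h after dosing. Bidirectional fitting against DMSO; cytotoxicity checked by SRB staining in parallel cultures.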

Read-out in test [2]: Monocyte Chemoattractant Protein-1 (MCP1), CCL2 (gene 6347)
The experiment in a line: BSK_LPS_MCP1: BioMAP Diversity Plus: LPS Assay for Monocyte Chemoattractant Protein-1 (MCP1) Biomarker Activity (AID 2283081).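 As to AC50: secreted MCP-1 protein quantified by ELISA in culture supernatant.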 The method, boiled down:
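Human umbilical vein endothelial cells co-cultured with PBMC, LPS-stimulated; secreted MCP-1 measured by ELISA 24 h after compound addition. Bidirectional curve fitting against DMSO baseline; SRB total-protein staining in parallel cultures for cytotoxicity.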

Test [3] can be described thus: BSK_LPS_PGE2: BioMAP Diversity Plus: LPS Assay for Prostaglandin E2 (PGE2) Biomarker Activity (AID 2283082). The method, boiled down: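 HUVEC plus PBMC co-culture stimulated with LPS; secreted PGE2 quantified by ELISA 24 h after chemical dosing. Activity fitted bidirectionally against DMSO as negative control and baseline; parallel SRB total-protein staining served as cytotoxicity check.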

Read-out in test [4]: Macrophage colony-stimulating factor (MCSF), CSF1 (gene 1435)
The experiment in a line: BSK_LPS_MCSF: BioMAP Diversity Plus: LPS Assay for Macrophage colony-stimulating factor (MCSF) Biomarker Activity (AID 2283083). In outline: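 HUVEC–PBMC co-culture, M-CSF measured by ELISA 24 h after chemical dosing. Fitted in both directions relative to DMSO as negative control; overt cytotoxicity assessed by SRB total-protein staining in parallel cultures.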

Read-out in test [5]: Tissue Factor, F3 (gene 2152)
The experiment in a line: BSK_LPS_TissueFactor: BioMAP Diversity Plus: LPS Assay for Tissue Factor Biomarker Activity (AID 2283084). The method, boiled down:
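Human umbilical vein endothelial cells co-cultured with PBMC were dosed with compound. Cell-surface CD142 was measured by ELISA 24 h later. Activity was fitted bidirectionally against DMSO, with SRB total-protein staining in parallel cultures for cytotoxicity.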

Read-out in test [6]: Tumor necrosis factor (Homo sapiens) (UniProt P01375)
Briefly: BSK_LPS_TNFa: BioMAP Diversity Plus: LPS Assay for Tumour Necrosis Factor alpha (TNFa) Biomarker Activity (AID 2283085).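 As to AC50: TNFa protein level quantified by ELISA in the co-culture.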 In outline:
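Human umbilical vein endothelial cells co-cultured with PBMC were exposed to test chemical and TNFa measured by ELISA 24 h after dosing. Bidirectional curve fitting was done relative to DMSO as negative control and baseline.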

Read-out in test [7]: CD38, CD38 (gene 952)
The experiment in a line: BSK_SAg_CD38: BioMAP Diversity Plus: SAg Assay for CD38 Biomarker Activity (AID 2283087). The method, boiled down: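 Fluorescence ELISA of cell-surface CD38 served as the read-out, with either increase or decrease fitted against DMSO controls. Cells were a human umbilical vein endothelium plus PBMC co-culture under SEB/TSST-1 stimulation, measured 24 h after dosing.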

Read-out in test [8]: CD40, CD40 (gene 958)
Briefly: BSK_SAg_CD40: BioMAP Diversity Plus: SAg Assay for CD40 Biomarker Activity (AID 2283088). The method, boiled down:
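HUVEC plus PBMC co-culture, superantigen-activated, with CD40 read by ELISA 24 h after dosing. Curves fitted in both directions against DMSO. Overt cytotoxicity checked by parallel SRB total-protein staining.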

Read-out in test [9]: CD69, CD69 (gene 969)
The experiment in a line: BSK_SAg_CD69: BioMAP Diversity Plus: SAg Assay for CD69 Biomarker Activity (AID 2283089).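 As to AC50: cell surface CD69 protein quantified by ELISA with fluorescence detection.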 In outline: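 ELISA, fluorescence read-out: CD69 on human umbilical vein endothelial cell + PBMC co-culture, 24 h post-dosing. Gain or loss of signal fitted bidirectionally against DMSO baseline.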

Read-out in test [10]: Vascular cell adhesion molecule 1 (VCAM1), VCAM1 (gene 7412)
Briefly: BSK_LPS_VCAM1: BioMAP Diversity Plus: LPS Assay for Vascular cell adhesion molecule 1 (VCAM1) Biomarker Activity (AID 2283086). In outline: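 Human umbilical vein endothelial cells co-cultured with peripheral blood mononuclear cells under LPS stimulation were exposed to test chemical for 24 h. VCAM-1 levels were then measured by ELISA, with bidirectional curve fitting relative to DMSO as negative control and baseline.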

Chain of Tumor necrosis factor (Homo sapiens) (P01375 whole entry, looked up): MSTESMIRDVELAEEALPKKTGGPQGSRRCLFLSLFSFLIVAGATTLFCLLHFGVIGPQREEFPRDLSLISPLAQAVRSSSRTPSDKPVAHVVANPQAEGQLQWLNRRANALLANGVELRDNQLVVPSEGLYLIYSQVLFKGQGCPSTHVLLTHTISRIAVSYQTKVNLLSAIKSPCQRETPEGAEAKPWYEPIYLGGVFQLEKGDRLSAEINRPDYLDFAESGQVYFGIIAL

Take `Cc1c(O)cccc1O`: the outcome in test [1], in [2], in test [3], in test [4], in test [5] and in [6] was inactive. Also, the outcome in test [7], in test [8] and in test [9] was inactive.
Regarding `CC=C(C)C(C)=O`, the result in test [1], in test [2], in test [3], in test [5], in test [6] and in test [10] was inactive. In addition, the result in test [7], in test [8] and in [9] was inactive.
Take `Oc1c(Cl)cc(Cl)c(Cl)c1Cl`: the result in [1], in [3] and in test [6] was inactive. Moreover, the AC50 (commonly the concentration at which the activity in the assay is half-maximal) was 31.5 µM (active) in test [2]; 20 µM (active) in [5]; 20 µM (active) in test [7]; 20 µM (active) in test [8]; 27.8 µM (active) in [9].
Take `C=CC(=O)NC(C)(C)C`: the result in test [1], in test [2], in [3], in test [5], in test [6] and in [7] was inactive. Moreover, the outcome in test [8] and in test [9] was inactive.
In the case of `Oc1ccc(/C=C/c2cc(O)cc(O)c2)cc1`, the outcome in [1], in test [5], in test [6], in test [7], in [8] and in [9] was inactive. Besides, the results for the AC50 in test [2] and in [3] were 20 µM (active) and 2.5 µM (active), respectively.
As for `C=CC(=O)OCC(C)OCC(C)OCC(C)OC(=O)C=C` (stereo not given), the AC50 in test [1] is 9.53 µM (active); in [2], 9.18 µM (active); in [3], 5.46 µM (active); in [5], 10.6 µM (active); in test [7], 7.74 µM (active); in test [8], 8.77 µM (active). In addition, the AC50 in test [9] was 7.77 µM (active). In addition, the result in [6] was inactive.
`CC(c1cc(C(C)(C)C)cc(C(C)(C)C)c1O)c1cc(C(C)(C)C)cc(C(C)(C)C)c1O`: the result in [1], in [2], in [3], in test [5], in test [6] and in test [10] was inactive. In addition, the result in test [7], in test [8] and in test [9] was inactive.
On to `CC(CCC(=O)O)(c1ccc(O)cc1)c1ccc(O)cc1`, for which the result in test [1], in [2], in test [3], in test [5], in test [6] and in test [7] was inactive. Also, the outcome in [8] and in [9] was inactive.
Regarding `O=C(O)C(F)(F)C(F)(F)C(F)(F)C(F)(F)C(=O)O`, the outcome in test [1], in test [2], in test [3], in test [5], in test [6] and in test [7] was inactive. Also, the result in [8] and in test [9] was inactive.
`CCCCCCCCCCCC(C)=O`: the result in test [1], in test [2], in test [3] and in test [5] was inactive. Also, the AC50 in test [6] was 29.2 µM (active); in [7], 31.6 µM (active); in test [8] it was 30 µM (active); in test [9] it was 31.1 µM (active).
In the case of `O=C(Cl)c1c(Cl)c(Cl)c(C(=O)Cl)c(Cl)c1Cl`, the outcome in [1], in [2], in [3], in [5], in [6] and in [10] was inactive. The outcome in test [7], in [8] and in test [9] was inactive.
As for `O=C1CCCCCCCCCCCN1`, the outcome in test [1], in test [2], in [3], in [5], in test [7] and in [8] was inactive. Besides, the result in test [9] was inactive. In addition, the AC50 in test [6] was 11.9 µM (active).
As for `O=C(Oc1ccccc1)c1ccccc1C(=O)Oc1ccccc1`, the result in test [1], in test [2], in test [3], in test [5] and in test [6] was inactive. The results for the half-maximal activity concentration (AC50) in test [7] and in test [9] were 29.7 µM (active) and 24.1 µM (active), respectively.
With `Nc1ccc(C(=O)O)cc1`, the outcome in [1], in [2], in test [3], in test [5], in test [6] and in [7] was inactive. Moreover, the outcome in test [8] and in [9] was inactive.
With `C1CNCCN1`, the outcome in test [1], in test [2], in test [3], in test [5], in [6] and in test [7] was inactive. Also, the result in test [8] and in [9] was inactive.
`CC(C)c1cccc(C(C)C)c1N`: the result in test [1], in test [2], in [3], in test [5], in [6] and in [7] was inactive. Further, the result in test [8] and in [9] was inactive.
Take `CC(C)[N+](C)(CCOC(=O)C1c2ccccc2Oc2ccccc21)C(C)C`: the result in test [1], in test [2], in test [3], in test [5], in [6] and in test [7] was inactive. In addition, the outcome in [8] and in test [9] was inactive.
Regarding `CC1=CC=C(C(C)C)CC1`, the outcome in test [1], in test [2], in test [3], in test [5], in test [6] and in [10] was inactive. The outcome in [7], in test [8] and in test [9] was inactive.
On to `CCCCCCCCC(CO)CCCCCC` (stereo not given), for which the outcome in test [1], in test [2], in [3], in test [5], in test [6] and in test [7] was inactive. In addition, the outcome in test [8] and in test [9] was inactive.
Turning to `C=CC(=O)OCCCCCCCC(C)C`, the result in test [1], in test [2], in test [3], in [5], in test [6] and in test [7] was inactive. Further, the outcome in test [8] and in [9] was inactive.
As for `CC/C=C\C/C=C\C/C=C\CCCCCCCC(=O)OC`, the concentration at half-maximal activity (AC50) in test [1] was 13.9 µM (active); in test [2] it was 30.6 µM (active); in test [3] it was 5.75 µM (active); in test [5], 12.6 µM (active); in test [6] it was 13.7 µM (active); in test [7], 15.1 µM (active). Also, the values for the AC50 in [8] and in test [9] were 14.8 µM (active) and 21.6 µM (active), respectively.
As for `CCCCCC1=CCCC1=O`, the result in test [1], in test [2], in test [3], in test [5], in test [6] and in [7] was inactive. The outcome in test [8] and in test [9] was inactive. In addition, the AC50 in test [10] was 24 µM (active).
Consider `CCC1(C)C(=O)N(Cl)C(=O)N1Cl` (stereo not given), for which the outcome in [1], in test [2], in test [3], in test [5], in test [6] and in [7] was inactive. In addition, the outcome in test [8] and in [9] was inactive.
As to `Fc1ccc(Br)cc1`, the result in test [1], in test [2], in [3], in [5], in [6] and in test [7] was inactive. Further, the result in test [8] and in test [9] was inactive.
Consider `CCCCCCOC(=O)CCCCC(=O)OCCCCCC`, for which the result in [1], in test [2], in [3], in test [5], in [6] and in [7] was inactive. Further, the result in test [8] and in [9] was inactive.
As to `COC(OC)(C(=O)c1ccccc1)c1ccccc1`, in [1], the AC50 is 0.0387 µM (active). Further, the outcome in [2], in [3], in test [5], in test [6], in test [10] and in [7] was inactive. Further, the result in test [8] and in test [9] was inactive.
Take `CC(C)CCCCCOC(=O)CS`: the outcome in [1], in test [2], in test [3], in test [5], in [6] and in [7] was inactive. For the same compound, the result in test [8] and in test [9] was inactive.
For the compound `CCCCC1C(=O)N(c2ccccc2)N(c2ccccc2)C1=O`, the outcome in [1], in test [2], in [3], in [5], in test [6] and in test [7] was inactive. For the same compound, the result in test [8] and in test [9] was inactive.
As to `CCNc1nc(NC(C)(C)C)nc(OC)n1`, the result in [1], in [2], in test [5], in [10], in [7] and in test [8] was inactive. Besides, the outcome in test [9] was inactive. Further, the AC50 in [3] is 0.0727 µM (active); in test [6] it was 5.59 µM (active).
For the compound `Oc1ccccc1Cc1ccccc1O`, the result in test [1], in test [2], in [5], in test [6], in test [7] and in [8] was inactive. The result in [9] was inactive. Also, the AC50 in test [3] was 2.47 µM (active) and 1.8 µM (active).
For the compound `c1ccc2sc(SSN3CCOCC3)nc2c1`, the outcome in [1], in test [2], in test [3], in test [5], in test [6] and in test [8] was inactive. The outcome in [9] was inactive. The AC50 in [7] was 20 µM (active).
